Only some compounds are listed: those with a hit (about 6% of all), similar ones and a draw of the others.
D1 antagonist = Antagonist of Human D 1 Dopamine Receptor: qHTS. D(1A) dopamine receptor (Homo sapiens), P21728. HEK293 TREx D1 cells, calcium flux, dopamine EC80; active compounds read low. activity change, negative = inhibition, % at 10 µM. hit rate 3.2% among 360,000; in the data active = activity change below about -30%; note: % is set by controls: 0 for no effect and ±100 for the full control effect
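Kinetic fluorescence of a calcium dye serves as the read-out. D1-expressing Hek293 Trex cells, induced overnight at 30 C, are exposed to compound for 180 s before an EC80 dopamine addition, then read 180 s further.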
D1 ag = Allosteric Agonists of the Human D1 Dopamine Receptor: qHTS; HEK293 T-REx D1 cells, calcium flux, agonist mode; AID 504660, 2011; activation, % at 2 µM; hit rate 1% among 360,000; D(1A) dopamine receptor (Homo sapiens), P21728; in the data active = activation above about 30%; note: 0% is about no effect
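Tetracycline-induced HEK293 TREx D1 cells, force-coupled to calcium signalling, were dye-loaded with a no-wash calcium kit. Compound was pin-added after a 10 s baseline. Fluorescence was read kinetically at 1 cycle/s for 180 s, with calcium rises flagged as agonism.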
D3 ag = qHTS of D3 Dopamine Receptor Agonist: qHTS; max activation, %; D3R DiscoveRx beta-arrestin cells, luminescence, 90 min; D(3) dopamine receptor (Homo sapiens), P35462; hit rate 0.58% among 410,000; AID 652048, 2013; in the data active = max activation above about 30%; note: 0% is about no effect
Target sequence (P35462 whole entry, looked up): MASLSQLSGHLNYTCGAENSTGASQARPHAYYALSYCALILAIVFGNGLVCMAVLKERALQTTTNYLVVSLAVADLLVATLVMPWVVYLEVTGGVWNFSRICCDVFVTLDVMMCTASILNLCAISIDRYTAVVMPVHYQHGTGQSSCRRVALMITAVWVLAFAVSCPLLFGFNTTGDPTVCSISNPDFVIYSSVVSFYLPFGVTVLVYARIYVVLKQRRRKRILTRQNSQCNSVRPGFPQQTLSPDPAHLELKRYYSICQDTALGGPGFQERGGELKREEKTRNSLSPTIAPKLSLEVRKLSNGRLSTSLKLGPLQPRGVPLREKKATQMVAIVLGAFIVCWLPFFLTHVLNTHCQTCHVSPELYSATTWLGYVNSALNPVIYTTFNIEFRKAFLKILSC
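Agonist mode: compounds and dopamine controls were applied to plated cells for 90 min at 37 degrees C after an overnight attachment at 1500 cells/well. Luminescent read-out followed 30 - 60 minutes at room temperature with DiscoveRx detection reagent.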
DRD3 antagonist = qHTS of D3 Dopamine Receptor Antagonist: qHTS; D(3) dopamine receptor (Homo sapiens), P35462; D3R cells, DiscoveRx beta-arrestin luminescence, antagonist mode; active compounds read low; max response, negative = inhibition, %; hit rate 2.5% among 360,000; in the data active = max response below about -50%; inconclusive = no clear call, values can overlap the other calls; note: % is set by controls: 0 for no effect and ±100 for the full control effect
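Cells expressing the human receptor were seeded at 1500 cells/well, incubated overnight at 37 degrees C in 5% CO2, then exposed to library compounds with dopamine controls for 90 minutes at 37 degrees C before luminescent detection.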
D1 potentiator = Potentiators of Human D1 Dopamine Receptor: qHTS; HEK293 TREx D1 cells, calcium flux, dopamine EC20 potentiation; potentiation, % at 10 µM; D(1A) dopamine receptor (Homo sapiens), P21728; hit rate 0.036% among 360,000; AID 504651, 2011; in the data active = potentiation above about 30%; note: 0% is about no effect
Starred values were filed as active, the others as inactive; ? = inconclusive; nt = no result shown.

SMILES	D1 antagonist	D1 ag	D3 ag	DRD3 antagonist	D1 potentiator
Cc1sc2nc(C3CC3)nc(SCC(=O)N3c4ccccc4CC3C)c2c1C (stereo unspecified)	1.1	5.4	41.9*	53.8	1.2
CCS(=O)(=O)N1CCN(C(=O)c2cccnc2)CC1	29.5	4.1	3.0	27.4	-2.7
COc1ccccc1-c1nnc(NC(=O)c2ccc(S(=O)(=O)N3CCOCC3)cc2)o1	-16.6	3.5	-9.2	-18.3	-2.0
COc1ccc(S(=O)(=O)Nc2cc(-c3cn4ccc(C)cc4n3)ccc2C)cc1OC	2.4	2.7	-17.9	nt	4.2
Cc1ccc2nc(CSc3nnc(NC(=O)COc4ccccc4F)s3)cc(=O)n2c1	-4.4	-0.9	57.7*	nt	-2.0
Nc1ccccc1SC(CC(=O)c1ccccc1)c1ccc([N+](=O)[O-])cc1 (stereo unspecified)	nt	nt	-7.0	-51.4*	nt
CCCCCCc1cc2cc(-c3nnc(-c4cccc(Cl)c4)o3)c(=O)oc2cc1O	-2.4	128.6*	-14.9	nt	-1.6
O=C(c1ccc([N+](=O)[O-])cc1)N1CCSC1c1cccc(Cl)c1 (stereo unspecified)	-34.9*	3.3	-10.7	-26.6	-12.5
COc1cc(OC)c(Nc2cc(C)nc3ncnn23)cc1Cl	3.7	-0.1	-7.0	nt	-0.4
O=[N+]([O-])c1ccc(N2CCN(c3ccccc3O)CC2)cc1	-8.3	2.7	6.6	0.0	-4.3
CCOC(=O)C1CCN(C(c2cccs2)c2sc3nc(C)nn3c2O)CC1 (stereo unspecified)	2.6	-0.2	-7.6	-15.9	-9.7
CC(C)(C)OC(=O)N1CCC(c2nnc(SCc3ccccc3F)o2)CC1	4.2	9.8	-14.0	nt	-3.6
O=C(Oc1ccc(Cl)cc1)c1ccc(COC(=O)c2cnccn2)cc1	-30.7*	6.6	0.6	6.6	7.1
O=C(NCC(c1cccnc1)N1CCN(c2ccccc2F)CC1)c1ccc(F)cc1 (stereo unspecified)	8.0	1.3	9.1	nt	1.6
O=C(Nc1ccccc1)Nc1cc(OCC(F)(F)F)cc(OCC(F)(F)F)c1	-33.1*	22.3	10.3	21.7	-9.6
Cc1[nH]c2ccc(F)cc2c(=O)c1SC(F)(F)C(F)F	-42.4*	20.4	-2.6	6.0	-1.1
O=C(c1ccc2c(c1)N(Cc1ccc(Cl)cc1)C(=O)c1ccccc1S2(=O)=O)N1CCc2ccccc21	-6.9	7.7	0.8	nt	-1.9
CCOc1ccccc1NS(=O)(=O)c1c(C(=O)OC)sc2cccc(F)c12	7.1	1.4	2.1	nt	-4.0
CC(=O)NC(C)c1cc(Cl)c2cccnc2c1O (stereo unspecified)	9.3	4.2	nt	nt	-2.6
CC(=O)NS(=O)(=O)c1ccc(N=NN2CCOCC2)cc1	-57.1*	0.1	4.9	9.8	-6.3
C=CCc1ccccc1OCCCCN1CCCC1	-10.0	-0.7	-12.5	-83.0*	-2.2
CN(C)CCOc1ccc2c(c1)Sc1ccccc1CC2=O	-30.3*	10.5	-14.3	-21.6	-11.7
CS(=O)(=O)c1ccc(Nc2nc(C(N)Cc3ccc(Cl)cc3)cs2)cc1 (stereo unspecified)	nt	nt	-5.5	0.0	nt
CCC(Oc1ccccc1)C(=O)Nc1ccc(C)c(S(=O)(=O)N2CCOCC2)c1 (stereo unspecified)	0.2	0.3	3.4	14.2	-5.9
O=C1Nc2cc(Cl)ccc2Oc2cc(Oc3ccccc3)ccc21	-5.7	0.7	-12.2	nt	3.5
SMILES	D1 antagonist	D1 ag	D3 ag	DRD3 antagonist	D1 potentiator
CC(=O)c1ccc(N2CCN(S(=O)(=O)c3ccc4c(c3)CC(C)N4C(=O)C3CCC3)CC2)cc1 (stereo unspecified)	-2.5	4.5	2.8	nt	-0.8
Cc1cccc(N2CCN(C(=O)c3ccc4c(Cl)c5c(nc4c3)CCCC5)CC2)c1C	3.6	2.0	-3.3	nt	6.1
CN1CCc2c(sc(/N=C/c3c[nH]c4ccccc34)c2C#N)C1	-8.9	5.9	-8.2	?	-3.0
O=C(NCc1ccncc1)c1c(F)c(F)c(F)c(F)c1F	-17.6	4.6	-2.9	-7.6	1.3
COCCN1C[C@@H](CO)O[C@@H](n2cnc3c(N4CCN(C)CC4)ncnc32)C1	nt	nt	-0.1	1.2	nt
COC(=O)Cn1c(C(=O)N2CCCC2)cc2c1C[C@H]1CN(C(=O)c3ccccc3)[C@@](Cc3ccc(OC)cc3)(C(=O)OC)[C@@H]21	nt	nt	-0.1	-10.8	nt
Cc1cccc(N2C(=O)CC(N3CCN(c4ccccn4)CC3)C2=O)c1 (stereo unspecified)	9.3	2.6	-0.5	5.8	4.5
CCOC(=O)C1=C(C)OC(N)=C(C#N)C1c1ccc(O)c(OC)c1 (stereo unspecified)	2.4	-0.1	-5.9	-62.1*	-5.5
CCOC(=O)c1c(N)n(-c2ccccc2CC)c2nc3ccccc3nc12	0.7	-0.6	-15.9	nt	-5.3
Cc1cc(C)c(-c2n[nH]c3c2C(c2ccccc2F)N(Cc2ccco2)C3=O)c(O)c1 (stereo unspecified)	30.8	5.0	6.0	nt	0.1
O=C(CSc1nnc(-c2ccccc2)c(-c2ccccc2)n1)NCCc1ccccc1	10.7	-2.5	-0.1	nt	-1.1
Cc1ccc2nc(-c3ccc(Cl)c(NC(=O)COc4ccc([N+](=O)[O-])cc4)c3)oc2c1	1.8	-1.4	3.1	nt	-3.9
COc1cc(OC)c(-c2c3cc(O)c(=O)cc-3oc3cc(O)c(O)cc23)cc1OC	71.3	626.0*	-26.0	-77.0*	31.9*
Cc1nn(-c2ccccc2)c2nc(-c3ccco3)cc(C(=O)O)c12	7.5	0.5	5.7	-51.7*	-4.1
COc1ccc(-c2cc(-c3ccc4c(c3)NC(=O)CO4)nc3c2COc2ccc(C)cc2-3)cc1	-8.6	-0.6	3.2	nt	-3.4
COCCCNc1nc2ccccc2nc1NS(=O)(=O)c1cccs1	0.7	4.8	-2.7	-63.9*	1.1
Cc1ccccc1NC(=O)c1cccc(S(=O)(=O)Nc2cccc(C(=O)O)c2)c1	-31.1*	-2.9	4.0	12.7	1.7
CCn1nc(-c2ccccc2)c2nc3ccccc3nc21	17.0	98.0*	-0.5	1.1	0.1
O=C(Nc1cccc(Cl)c1)N(CCN1CCOCC1)Cc1cccc(Cl)c1	-37.9*	48.1*	-25.3	?	-13.4
COc1ccc2c(c1)/C(=N/N1C(=O)c3ccccc3C1=O)C(=O)N2	3.5	3.8	nt	nt	-1.2
CN(C)CC/C=C1\c2cc(Cl)ccc2Sc2cc(F)c(F)cc21	nt	nt	-18.4	-104.4*	nt
Cc1ccc(C(=O)Nc2cccc(C(=O)NCc3ccccc3)c2)cc1	-10.1	2.2	1.5	-4.3	-11.7
C1=CC2CC1CC2CN1CCN(c2ccccc2)CC1 (stereo unspecified)	-19.8	2.1	-9.3	-54.4*	-4.8
COc1ccc2c(c1)CC(N1CCN(C)CC1)c1cc(OC)ccc1S2 (stereo unspecified)	nt	nt	-12.3	-94.3*	nt
COc1ccc(C2(O)CCN(CC(=O)Nc3nccs3)CC2)c(OC)c1	-30.5*	1.8	-5.8	-6.4	-19.6
CC(C)CNC(=S)N1CCN(c2nc(-c3ccc(Cl)cc3)cs2)CC1	-30.3*	-2.4	12.9	13.3	-9.5
